# Assay results: PubChem BioAssay (NCATS)
# Records with an inconclusive call do not appear. Active and inactive are the calls of the source. Calls follow the shape of the dose curve; as a rule, active = well fitted activation curve with a large enough effect in the main read-out, with a control signal flat (not every such curve was filed as active); inconclusive = small, poorly fitted or top-dose-only effect, or effect the other way, or a change in a side signal; inactive = flat fitted curve, though single readings scatter.
# Target: 3',5'-cyclic-AMP phosphodiesterase 4B (Homo sapiens) (UniProt Q07343)
# Test: qHTS Assay for Inhibitors of PDE-IV (AID 607)
# Conditions: HEK293 ACTOne CNG channel cells, membrane potential fluorescence; series mostly up to 22.9 µM
# Source text: NIH Chemical Genomics Center [NCGC]
# NIH Molecular Libraries Screening Centers Network [MLSCN]
# The cyclic nucleotide phosphodiesterases (PDEs) are proteins that catalyze hydrolysis of 3', 5'-cyclic nucleotides, such as cyclic adenosine monophosphate (cAMP) and cyclic guanosine monophosphate (cGMP), to their corresponding 5'-nucleotide monophosphates. These enzymes play an important role in controlling cellular concentrations of cyclic nucleotides and have a central role in a variety of intracellular signaling events. cAMP PDEs are emerging as a promising class of drug targets in asthma and cardiovascular disease therapeutic areas.
# There are no commercially available cell-based screening assays for PDE inhibitors: currently biochemical assays are done using pure substrates (cAMP or cGMP) and purified recombinant PDE enzymes. As with other biochemical screens on intracellular targets, false positives and false negatives may result from issues involving cell membrane permeability, cellular metabolism, and the like.
# Here we report the development of a cell-based screening assay for cAMP phosphodiesterase (PDE) inhibitors. The assay is based on the BD ACTOne# technology (BD Biosciences) which utilizes a modified cyclic nucleotide-gated channel (CNG) to monitor intracellular cAMP changes in live cells. The CNG channel is localized on the plasma membrane, and opens when the intracellular cAMP level increases, resulting in ion flux and cell membrane depolarization. The influx of cations through the CNG channel can be quantified using membrane potential (MP) dyes. We modified the BD ACTOne technology to allow the detection of PDE inhibitors, and performed an inhibitor screen for PDE-IV, which is expressed endogenously in HEK293 cells. We optimized this assay in homogeneous 1536-well plate assay format for high throughput screening.
# NCGC Assay Protocol Summary:
# The medium contained 10% FBS (Invitrogen), 2 mM L-glutamine, and 250 ug/ml G418 (Cellgro) and 1 ug/ml puromycin (Clontech). ACTOneTM parental cells (BD Biosciences) were maintained in the same medium without puromycin.
# The activity of the CNG channel was measured by BD ACTOneTM membrane potential dye kit (BD Biosciences). Forskolin, a positive control for cAMP activation and RO 20-1724, a PDE inhibitor, were both purchased from Sigma and solublized in DMSO.
# Sequence,Parameter,Value,Description
# 1,Reagent,3 uL,1000 cells/well 1536 TC treated Black plate
# 3,Compound,0.5 uL,Kalypsys dispense RO 20-1724 100 uM final [A]
# 4,Reagent,3 uL,BD membrane potential dye
# 6,Compound,23 nL,Final concentration was 0.7nM to 22.9uM
# 8,Detector,EX 535 / EM 590 [B],Envision
# Footnotes: [A] The stock 2 mM RO 20-1724 PDE inhibitor was made in 10 % DMSO. Parental cell line received 10 uM forskolin + 100 uM RO. [B] Envsion settings: Bottom Excitation 535/20 nm top emission 590/20, gain of 150 and 5 flashes per well.
# Keywords: PDE, PDE-IV, cytotoxicity, flourescence, MLSMR, MLSCN, NIH Roadmap, qHTS, NCGC
# Sequence of 3',5'-cyclic-AMP phosphodiesterase 4B (Homo sapiens) (Q07343 whole entry, looked up): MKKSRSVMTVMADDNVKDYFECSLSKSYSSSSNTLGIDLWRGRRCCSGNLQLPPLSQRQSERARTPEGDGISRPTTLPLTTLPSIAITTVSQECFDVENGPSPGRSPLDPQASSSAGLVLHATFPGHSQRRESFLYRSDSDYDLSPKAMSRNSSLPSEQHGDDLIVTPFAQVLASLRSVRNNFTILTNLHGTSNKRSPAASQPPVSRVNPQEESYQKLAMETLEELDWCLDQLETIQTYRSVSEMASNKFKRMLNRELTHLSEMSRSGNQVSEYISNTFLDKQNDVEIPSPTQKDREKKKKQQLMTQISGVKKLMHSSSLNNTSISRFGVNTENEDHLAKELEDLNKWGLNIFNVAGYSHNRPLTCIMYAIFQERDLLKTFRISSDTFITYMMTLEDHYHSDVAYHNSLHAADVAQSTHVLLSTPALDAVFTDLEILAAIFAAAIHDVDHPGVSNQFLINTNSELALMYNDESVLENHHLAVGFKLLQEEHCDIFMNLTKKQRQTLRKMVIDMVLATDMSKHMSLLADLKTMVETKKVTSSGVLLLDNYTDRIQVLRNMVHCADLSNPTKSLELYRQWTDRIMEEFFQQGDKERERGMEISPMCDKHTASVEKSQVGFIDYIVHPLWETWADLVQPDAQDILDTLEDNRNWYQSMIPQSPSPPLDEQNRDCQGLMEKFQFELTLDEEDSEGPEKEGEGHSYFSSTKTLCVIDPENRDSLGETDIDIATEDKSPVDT
row,Structure (SMILES),outcome
1,CN(N=O)C(=O)N[C@H]1C(O)OC(CO)[C@@H](O)[C@H]1O (some centres not stated),inactive
2,COc1cc2c(cc1O)CCC1C2CC[C@@]2(C)C1CC[C@@H]2O (some centres not stated),inactive
3,O=C(O)C=Cc1ccc(Cn2ccnc2)cc1,inactive
4,CCN1CCN(C(=O)N[C@H](C(=O)N[C@@H]2C(=O)N3C(C(=O)O)=C(CSc4nnnn4C)CS[C@@H]23)c2ccc(O)cc2)C(=O)C1=O,inactive
5,CC(Oc1ccc(O)cc1)(P(=O)(O)O)P(=O)(O)O,inactive
6,O=c1c(O)c(-c2ccc(O)c(O)c2)oc2cc(O)ccc12,inactive
7,CN1[C@H]2CC(OC(=O)[C@@H](CO)c3ccccc3)C[C@H]1[C@H]1O[C@H]12 (some centres not stated),inactive
8,CC(C)[C@H](CO)Nc1nc(Nc2cccc(Cl)c2)c2ncn(C(C)C)c2n1,inactive
9,CN(C)CC[C@H](c1ccc(Cl)cc1)c1ccccn1,inactive
10,COc1ccc2c(c1OC)C(=O)OC2[C@H]1c2c(cc3c(c2OC)OCO3)CCN1C (some centres not stated),inactive
11,Nc1nc2c(c(=O)[nH]1)N(C=O)[C@H](CNc1ccc(C(=O)N[C@@H](CCC(=O)O)C(=O)O)cc1)CN2,inactive
12,c1coc(CNc2ncnc3nc[nH]c23)c1,inactive
